Compounds with a hit are over-represented: about 1.4% of the library has one in this group of screens.
LDHA inh = qHTS assay for inhibitors of human lactate dehydrogenase; purified LDHA, NADH/diaphorase-resazurin fluorescence; stronger effect = lower value; activity change, % (values are at about 110 or 230 µM); 480,000 compounds, 0.15% hits; in the data active = activity change below about -30%; inconclusive = mostly about -25% to -30%;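 note: plate controls were DMSO wells for no effect and wells without enzyme for full effect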
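LDH5 2 nM; NADH 0.06 mM, pyruvate 0.2 mM; 200 mM Tris pH 7.4, EDTA, Tween-20; 5 min RT. Detection: diaphorase 0.133 mg/mL + resazurin 37 µM, fluorescence ex540/em590 at 0 and 20 min; normalized to enzyme-free and DMSO wells.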
TrxR1 inh-1 = qHTS Assay for Inhibitors of Mammalian Selenoprotein Thioredoxin Reductase 1 (TrxR1): qHTS. 390,000 compounds, 1% hits. recombinant rTrxR1, NADPH fluorescence consumption, selenite substrate. Thioredoxin reductase 1, cytoplasmic (Rattus norvegicus), O89049. Potency, µM (doses to about 114 µM), inactives show top-dose activity change, negative = inhibition, most hits filed as inhibitors; note: potency is the fitted concentration of half-maximal effect; % is set by controls: 0 for no effect and ±100 for the full control effect; nearly all actives have a fitted effect of over 65% in size
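Rat TrxR1 (90 nM in the dispensed reagent) was pre-reduced with 400 uM NADPH for 5 min at room temperature, then incubated with compound for 15 min. After 400 uM selenite was added, NADPH fluorescence (Ex 340/Em 450 nm) was followed for 8 min.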
IDH1 R132H inh = qHTS for Inhibitors of mutant isocitrate dehydrogenase 1 (IDH1): qHTS; Potency, µM (doses to about 76.6 µM), without a hit: at the highest dose activity change, negative = inhibition, usual class: inhibitors; 390,000 compounds, 0.093% hits; Isocitrate dehydrogenase [NADP] cytoplasmic (Homo sapiens), O75874; IDH1-R132H enzyme, NADPH consumption, diaphorase/resazurin fluorescence; note: potency is the fitted concentration of half-maximal effect; % is set by controls: 0 for no effect and ±100 for the full control effect; nearly all actives have a fitted effect of over 65% in size
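IDH1-R132H (0.5 ug/mL dispensed) in pH 7.5 Tris buffer was preincubated 30 min with compound, then given a substrate mix of 0.016 mM NADPH and 2 mM alpha-KG for 80 min at room temperature; remaining NADPH was read by diaphorase/resazurin fluorescence.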
GLS inh = qHTS for Inhibitors of Glutaminase (GLS) | Glutaminase kidney isoform, mitochondrial (Homo sapiens), O94925 | GLS enzymatic activity, qHTS titration | Potency, µM (top dose mostly 45.5 µM), without a hit: at the highest dose activity change, negative = inhibition, hits mostly inhibitors | 410,000 compounds, 0.21% hits | AID 624170, 2012; note: potency is the fitted concentration of half-maximal effect; % is set by controls: 0 for no effect and ±100 for the full control effect
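Two-point fluorescence kinetic (t0, 30 min RT) for hKGA; glutamate detected via glutamate oxidase–HRP–Amplex Red. Substrate: 1 mM L-glutamine solution; buffer 45 mM KH2PO4, pH 8.2.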
PKM2 act = qHTS Assay for Activators of Human Muscle isoform 2 Pyruvate Kinase; Pyruvate kinase PKM (Homo sapiens), P14618; purified PKM2, Kinase-Glo ATP luminescence, activation; response scale: 0% is enzyme alone, no compound; Potency, µM (titrated, usually from 57.5 µM), inactives show top-dose activation, most hits filed as activators; 260,000 compounds, 0.34% hits; note: potency is the fitted concentration of half-maximal effect; % is set by controls: 0 for no effect and ±100 for the full control effect; nearly all actives have a fitted effect of over 55% in size
Target sequence (P14618 whole entry, looked up, canonical isoform): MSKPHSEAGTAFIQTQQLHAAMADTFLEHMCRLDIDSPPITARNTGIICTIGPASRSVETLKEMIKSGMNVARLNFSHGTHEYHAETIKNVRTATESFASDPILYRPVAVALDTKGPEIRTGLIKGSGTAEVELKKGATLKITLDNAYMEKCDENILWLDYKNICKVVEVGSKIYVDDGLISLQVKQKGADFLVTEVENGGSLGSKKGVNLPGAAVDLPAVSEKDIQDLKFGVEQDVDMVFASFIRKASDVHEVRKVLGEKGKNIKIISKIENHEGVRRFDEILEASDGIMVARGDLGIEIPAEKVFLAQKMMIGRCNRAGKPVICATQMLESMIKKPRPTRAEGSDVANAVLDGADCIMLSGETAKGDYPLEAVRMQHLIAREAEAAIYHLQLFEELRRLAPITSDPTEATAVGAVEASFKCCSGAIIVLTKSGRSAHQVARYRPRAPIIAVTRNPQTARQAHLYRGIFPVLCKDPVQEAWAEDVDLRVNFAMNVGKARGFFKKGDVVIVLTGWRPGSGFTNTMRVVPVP
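hPK-M2, >95% pure; 0.1 mM ADP / 0.5 mM PEP final; imidazole pH7.2 buffer w/ 7 mM MgCl2, 50 mM KCl; 1 h RT; Kinase-Glo lum. Intermediate enzyme activity for dual inhibitor/activator qHTS.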
TrxR1 substrate = qHTS Assay for Substrates of Mammalian Selenoprotein Thioredoxin Reductase 1 (TrxR1): qHTS; Potency, µM (series often up to 114 µM), without a hit: at the top dose activity change, negative = substrate turnover; Thioredoxin reductase 1, cytoplasmic (Rattus norvegicus), O89049; purified TrxR1 substrate turnover, NADPH consumption readout; 390,000 compounds, 0.01% hits; AID 588456, 2011; note: potency is the fitted concentration of half-maximal effect; % is set by controls: 0 for no effect and ±100 for the full control effect; nearly all actives have a fitted effect of over 50% in size
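Rat TrxR1, dispensed at 90 nM, was prereduced with 400 uM NADPH (final) for 5 min at ~22 deg C, then incubated with compound 15 min before 400 uM selenite. A first-read NADPH fluorescence drop versus no-compound background flagged substrates.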
HeLa tox = Secondary assay for Activators of Human Pyruvate Kinase M2 isoform - Cell Titer Glo cytotoxicity assay; shares compounds with PKM2 act; HeLa viability, CellTiter-Glo ATP luminescence, 24 h; activity change, negative = cytotoxicity, % at 57.5 µM; 230 tested, under 10 active; AID 1898, 2009; note: % of control where 0% means no effect
GR inh = qHTS Assay for Inhibitors of Mammalian Selenoprotein Thioredoxin Reductase 1 (TrxR1): Counterassay in Glutathione Reductase (GR); purified GR, DTNB reduction absorbance 405 nm kinetic; 55 tested, under 10 active; activity change, negative = inhibition, % at 57.1 µM; shares compounds with TrxR1 inh-1; AID 652020, 2013
TrxR1 inh-2 = qHTS Assay for Inhibitors of Mammalian Selenoprotein Thioredoxin Reductase 1 (TrxR1): Hit Validation in Primary Screen | 55 compounds, 50% hits | recombinant TrxR1, NADPH fluorescence consumption, selenite substrate | shares compounds with TrxR1 inh-1 | Potency, µM, actives largely listed as inhibitors
TrxR1 insulin = qHTS Assay for Inhibitors of Mammalian Selenoprotein Thioredoxin Reductase 1 (TrxR1): Insulin MOA Assay; shares compounds with TrxR1 inh-1; TrxR1 Trx-coupled insulin reduction, NADPH absorbance 340 nm; Potency, µM; 55 compounds, 20% hits;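 active = compounds with a measured potency under 100 micromolar; inconclusive = filed, but no rule given; inactive = potency at or above that, or unmeasurable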
TrxR1 inh-3 = qHTS Assay for Inhibitors of Mammalian Selenoprotein Thioredoxin Reductase 1 (TrxR1): DTNB Assay; shares compounds with TrxR1 inh-1; purified TrxR1, DTNB reduction, A412; Potency, µM; 55 compounds, 90% hits; AID 652256, 2013;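 active = a half-inhibiting concentration could be measured and was below 100 µM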
* hit, by the source's call; i = inactive; ? = inconclusive; nt = not tested or not shown; ! = a repeat was not active; [ ] = dose if it differs, or a comment. Unless noted, calls come from the whole dose curve; as a rule, active = well fitted curve in the direction sought with a large enough effect; inconclusive = small, poorly fitted or top-dose-only effect, or another doubt; inactive = no such curve, though single readings can be large; an effect the other way counts as inactive or inconclusive.

SMILES	LDHA inh	TrxR1 inh-1	IDH1 R132H inh	GLS inh	PKM2 act	TrxR1 substrate	HeLa tox	others
COc1cccc(CNC(=O)CCC2CCCN(C(=O)c3cc(C4CC4)[nH]n3)C2)c1 (stereo not given)	0	20%	13%	-6%	3.5µM*	5%	-4
Cn1c2cc(C#N)sc2c2cnn(Cc3ccccc3F)c(=O)c21	-1	nt	nt	nt	nt	nt	-5
CCOC(=O)c1c(-c2ccccc2)csc1NC(=O)CSc1nnnn1C	-5	23%	11%	-12%	3.5µM*	0%	?
Cc1ccc(NC(=O)Cn2sc3nc(C)cc(C)c3c2=O)c(Cl)c1	-7	-26%	-1%	-17%	3.5µM*	-12%	?
COc1cc(/C=C(/C#N)C(=O)c2ccccc2)ccc1OC(=O)c1ccc(F)cc1	11	nt	nt	nt	nt	nt	nt
O=C(c1ccc2c(=O)n(Cc3ccco3)c(=S)[nH]c2c1)N1CCN(Cc2ccccc2)CC1	-1	-17%	1%	2%	0.63µM*	2%	-2
CC(OC(=O)c1ccc2c(c1)NC(=O)CS2)C(=O)NCc1ccccc1 (stereo not given)	2	nt	nt	nt	nt	nt	nt
Cc1ccccc1-c1nc2cc(NC(=O)/C=C/c3ccco3)ccc2o1	1	nt	nt	nt	nt	nt	nt
CC1CCCCC1NC(=O)NC(=O)COC(=O)c1nccnc1N (stereo not given)	-3	?	1%	-8%	nt	413%	nt
CCCN1C(=O)/C(=C/c2ccc(C)o2)SC1=Nc1ccc(OC)cc1	5	?	1%	4%	1%	-11%	nt
COc1cccc(NC(=O)CSc2nnc3cc(C)nc(N)n23)c1	3	17%[57.1 µM]	5%	0%	1.8µM*	10%[57.1 µM]	0
Cc1nc2cc(Cl)c(Cl)cc2n1CCCO	-1	4%[57.1 µM]	5%	-16%	1%	-1%[57.1 µM]	nt
CSc1ccccc1NC(=O)CN(C)C(c1ccccc1)c1ccccc1	0	nt	nt	nt	nt	nt	nt
Cc1ccc(NS(=O)(=O)c2ccc3oc(=O)ccc3c2)cc1Cl	1	12%	-10%	-9%	1µM*	-4%	-4
O=C(CSc1ccc2ccccc2c1)NCCc1ccc(O)c(O)c1	11	?	-1%	1.4µM*	2.8µM*	12%[57.1 µM]	10
CCOC(=O)c1ccc(N2C(=O)CC(Sc3nc(C)cc(C)n3)C2=O)cc1 (stereo not given)	0	13%	-5%	-2%	3%	4%	nt
N#Cc1cccnc1NCCc1coc(-c2ccccc2)n1	9	nt	nt	nt	nt	nt	nt
Cc1cccc(C(=O)Nc2nnc(S(=O)(=O)N(C)Cc3ccco3)s2)c1	0	45µM*!	42%	2%	nt	0%	nt	GR inh=-3;TrxR1 inh-2=?;TrxR1 insulin=?;TrxR1 inh-3=49µM*
COc1ccc(S(=O)(=O)N2CCC(C(=O)NCc3cccc(OC)c3)CC2)cc1	-3	1%	2%	-12%	1.6µM*	-5%	0
CC(C)(C)c1ccc(CN2N=Nc3ccccc3S2(=O)=O)cc1	13	?	16%	-2%	3.2µM*	3%	?
CC(C)c1cc2c(s1)c1cnn(Cc3ccccc3F)c(=O)c1n2C	-7	nt	nt	nt	nt	nt	?
Cc1nn(C)c(C)c1S(=O)(=O)N(CC(=O)Nc1ccc(F)c(Cl)c1)c1ccc(C(C)C)cc1	0	nt	nt	nt	nt	nt	nt
O=S(=O)(c1ccc2c(c1)OCCO2)N1CCN(c2nc3ccccc3s2)CC1	-4	30%	13%	4%	4µM*	6%	-9
Cc1cc2c(s1)c1cnn(Cc3cccc(F)c3F)c(=O)c1n2C	-6	nt	nt	nt	nt	nt	-8
CC(=O)c1c(C)[nH]c(C(=O)NCc2ccccc2Cl)c1C	-8	20%	11%	15%	7.9µM*	5%	-3

Screening data: PubChem, National Center for Advancing Translational Sciences (NCATS)
